Source: PubChem BioAssay
Most compounds without a hit are left out; they make up all but 2.3% or so of the library.
C diff HTS = blocks growth of Clostridium difficile. 86,000 compounds, 0.25% hits. AID 1259249. growth activity, negative = inhibition, % at 16 µg/mL (by protocol). Clostridium difficile clinical isolate growth, OD600, 24 h; stronger effect = lower value;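 active = mean growth activity at or below -80% and every replicate also at or below -80%; inconclusive = mean at or below -80% but some replicate above -80%; inactive = mean growth activity above -80%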;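 also: 0% = DMSO wells and -100% = levofloxacin 16 µg/mL wells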
Pf Dd2 inh = blocks growth of Plasmodium falciparum Dd2 parasites. P. falciparum Dd2 growth, SYBR Green, 72 h; stronger effect = lower value. activity change, % at 10 µM. 94,000 compounds, 2.3% hits; in the data active = activity change below about -80%; inconclusive = no clear call, values can overlap the other calls
* marks the source's active call; other numbers are inactive results; ? = inconclusive; / = no result given; ! = not confirmed by another sample.

SMILES	C diff HTS	Pf Dd2 inh
C[C@H](CO)N1C[C@H](C)[C@@H](CN(C)C(=O)Nc2ccc(C(F)(F)F)cc2)OCCCC[C@H](C)Oc2ccc(NS(=O)(=O)c3ccc(F)cc3)cc2C1=O	-1	-55
CCCNC(=O)N[C@@H]1CC[C@H](CCn2cc(-c3cccc(F)c3)nn2)O[C@H]1CO	/	14
COc1ccc2c3c([nH]c2c1)[C@@H](CO)N(Cc1ccccc1Cl)CC31CN(C(=O)C2CC2)C1	5	-71
COc1cccc(C#Cc2cnc3c(c2)C(=O)N([C@@H](C)CO)C[C@@H](C)[C@@H](CN(C)C(=O)C2CCCCC2)O3)c1	3	0
CCCN1C[C@@H](C)[C@@H](OC)CN(C)C(=O)c2ccc(NC(=O)Nc3ccccc3F)cc2OC[C@@H]1C	/	-24
C[C@@H]1CN([C@H](C)CO)C(=O)c2cc(NS(=O)(=O)c3ccc(Cl)cc3)ccc2O[C@H]1CN(C)C(=O)Nc1ccc2c(c1)OCO2	2	-5
COc1ccc(CN(C)C[C@H]2OCCCC[C@@H](C)Oc3ccc(NC(=O)Nc4cccc5ccccc45)cc3C(=O)N([C@@H](C)CO)C[C@@H]2C)cc1	-43	-90*
CO[C@@H]1CN(C)C(=O)c2ccc(NC(=O)Nc3ccccc3Cl)cc2OC[C@@H](C)N(C)C[C@H]1C	/	-87*
O=C(c1cccnc1)N1CC2(C1)[C@@H](c1ccccc1)[C@@H](CO)N2C(=O)CC1CC1	-5	-87*
CN1CCN(C(=O)C[C@H]2C[C@@H]3c4cc(NC(=O)Nc5ccc(C(F)(F)F)cc5)ccc4O[C@@H]3[C@@H](CO)O2)CC1	5	-85*
C[C@@H]1CCCCO[C@@H](CN(C)Cc2ccc(Cl)c(Cl)c2)[C@@H](C)CN([C@H](C)CO)C(=O)c2cc(NS(C)(=O)=O)ccc2O1	5	31
C[C@H](CO)N1C[C@H](C)[C@H](CN(C)C(=O)Nc2cccc3ccccc23)Oc2ccc(NC(=O)Cn3cnnn3)cc2C1=O	-7	2
C[C@H]1CN([C@@H](C)CO)C(=O)c2cccc(NS(=O)(=O)c3ccccc3)c2O[C@@H]1CN(C)S(=O)(=O)c1cccs1	-5	29
C[C@H](CO)N1C[C@H](C)[C@@H](CN(C)C(=O)Nc2cccc3ccccc23)OCCCC[C@H](C)Oc2ccc(NC(=O)C3CCCCC3)cc2C1=O	-14	-75
Cc1noc(C)c1NC(=O)Nc1ccc2c(c1)C(=O)N([C@H](C)CO)C[C@@H](C)[C@@H](CN(C)C(=O)Nc1ccc(C(F)(F)F)cc1)OCCCC[C@@H](C)O2	7	-87*
O=C(C[C@H]1CC[C@@H]2[C@H](COC[C@H](O)CN2C(=O)Nc2ccccc2)O1)NC1Cc2ccccc2C1	/	8
COc1cccc(NC(=O)N2CC(=O)N3[C@H](C2)[C@H](c2ccc(C#CCC4CCCC4)cc2)[C@@H]3CO)c1	70	-44
CCCNC(=O)N1C[C@H](C)[C@H](OC)CN(C)C(=O)c2ccc(NC(=O)CCC)cc2OC[C@@H]1C	/	11
COc1ccc(C#Cc2ccc3c(c2)[C@@H]2[C@@H](CCN2C(=O)c2ccncc2)[C@@H](CO)N3)cc1	-18	-68
CS(=O)(=O)N1[C@H](C#N)[C@@H](c2ccccc2-c2ccc(F)cc2)[C@@H]1CO	-2	-24
C[C@H]1CN([C@@H](C)CO)C(=O)c2c(c3ccccc3n2C)-c2ccccc2CO[C@H]1CN(C)Cc1cccnc1	-3	13
COCC(=O)N1CCC2(CC1)CN(Cc1ccccc1Cl)[C@@H](CO)c1[nH]c3cc(OC)ccc3c12	3	?
Cc1ccccc1-c1ccc([C@H]2[C@@H](CO)N3CCCCN(C(=O)Nc4cccc(F)c4)C[C@H]23)cc1	-98*	-38
COc1ccc2c3c([nH]c2c1)[C@@H](CO)N(Cc1ccccc1F)CC31CN(C)C1	-2	-7
C[C@H]1CN([C@@H](C)CO)C(=O)c2cc(NC(=O)CCCCCC(=O)Nc3ccccc3N)ccc2O[C@H]1CN(C)Cc1ccc(Oc2ccccc2)cc1	12	-75
SMILES	C diff HTS	Pf Dd2 inh
COCC#Cc1ccc(CC[C@H]2O[C@H]3CC[C@H](CO)O[C@H]3C[C@@H]2n2cc(C3CC3)nn2)cc1	1	-87*
COc1ccc(NC(=O)N2CCCCN3[C@H](CO)[C@H](c4ccc(C#Cc5ccccn5)cc4)[C@@H]3C2)cc1	-6	?
CO[C@H]1CN(C)C(=O)c2cc(NC(=O)CC(F)(F)F)ccc2OC[C@H](C)N(C(=O)C2CCOCC2)C[C@@H]1C	-12	39
C[C@@H]1CCCCO[C@@H](CN(C)Cc2ccc(Cl)c(Cl)c2)[C@H](C)CN([C@@H](C)CO)C(=O)c2cc(NC(=O)Nc3ccc(C(F)(F)F)cc3)ccc2O1	16	-85*
COc1ccc(NC(=O)N2CCCCN3[C@H](C2)[C@H](c2ccc(C#CCC(C)C)cc2)[C@@H]3CO)cc1	3	-43
Cc1noc(C)c1NC(=O)N(C)C[C@@H]1Oc2ccc(NC(=O)C3CCCCC3)cc2CC(=O)N([C@@H](C)CO)C[C@@H]1C	2	14
COc1ccc2c3c([nH]c2c1)[C@H](CO)N(C(=O)Nc1cccc(F)c1)CC31CN(S(=O)(=O)c2cccc(C)c2)C1	0	-51
CC(C)NC(=O)Nc1cccc2c1O[C@@H](CN(C)Cc1ccc(-c3ccccc3)cc1)[C@@H](C)CN([C@@H](C)CO)C2=O	-6	9
O=C(CC1CC1)N1CC2(C1)[C@H](c1ccccc1)[C@@H](CO)N2Cc1ccc(F)cc1	-3	-66
C[C@@H]1CCCCO[C@H](CN(C)Cc2ccc(Cl)c(Cl)c2)[C@H](C)CN([C@@H](C)CO)C(=O)c2cc(NC(=O)Nc3ccccc3)ccc2O1	8	-85*
O=C(C[C@@H]1CC[C@H]2[C@@H](COC[C@H](O)CN2C(=O)Nc2ccc(Cl)c(Cl)c2)O1)NCc1ccncc1	-9	-6
C[C@H](CO)N1C[C@H](C)[C@H](CN(C)C(=O)Nc2ccc(C(F)(F)F)cc2)OCCCC[C@H](C)Oc2ccc(NS(=O)(=O)c3ccc(Cl)cc3)cc2C1=O	7	1
C[C@@H]1CCCCO[C@H](CN(C)Cc2ccc(C(=O)Nc3ccccc3N)cc2)[C@@H](C)CN([C@H](C)CO)C(=O)c2cc(NS(=O)(=O)c3ccc(F)cc3)ccc2O1	-8	?
N#Cc1cccc(-c2ccc(C3[C@@H]4CN(C(=O)C5CC5)C[C@H]3N4)cc2)c1 (stereo partly drawn)	-5	-90*!
COc1ccccc1CNC(=O)C[C@H]1C[C@H]2c3cc(NC(=O)Cc4ccncc4)ccc3O[C@H]2[C@H](CO)O1	0	-87*
CC(C)NC(=O)Nc1ccc2c(c1)C(=O)N([C@@H](C)CO)C[C@H](C)[C@@H](CN(C)Cc1ccc(Cl)c(Cl)c1)OCCCC[C@H](C)O2	5	/
COc1ccc(NC(=O)N(C)C[C@H]2Oc3c(NC(=O)Nc4ccccc4)cccc3C(=O)N([C@@H](C)CO)C[C@H]2C)cc1	-9	-89*
C[C@H](CO)N1C[C@H](C)[C@H](CN(C)C(=O)Nc2cccc3ccccc23)OCCCC[C@H](C)Oc2ccc(NC(=O)Nc3ccc(F)cc3)cc2C1=O	-3	-48
